Test results reported in PubChem BioAssay (NCATS).
Active and inactive are the calls of the source. How the calls were made is not given here.

These compounds were tested on HIV-1 nucleocapsid protein NCp7 (binding to TG oligonucleotide) (assay: HIV Nucleocapsid (AID 346;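 further: potency is for inhibitors that block NC binding and lower polarization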)). Conditions: HIV-1 NC / fluorescein-TGTGTGTG probe, fluorescence polarization.
Method in brief: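 NCp7 100 nM + fluorescein TG4xF 10 nM; Hepes pH 7.5/250mM NaCl/1uM ZnCl2/0.004% PEG 20000; 1 hr RT; FP, 45 s exposure; oligo-only wells as negative control.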
Potency means the concentration at half of the fitted maximal effect.

Compound | Potency
COc1ccccc1-c1nccc(NCc2cccnc2)n1 | > 20 µM (inactive)
CN(C)C(=O)c1ccc(-c2cncnc2Nc2ccc(F)cc2)cc1 | > 20 µM (inactive)
CN(C)c1ccc(-c2cncnc2NCCN2CCOCC2)cc1 | > 20 µM (inactive)
Cn1cccc1C(=O)N1CCC2(CCCN(C(c3ccccc3)c3ccccc3)C2)CC1 | > 20 µM (inactive)
c1cncc(-c2ccc3ncnc(NC4CCNCC4)c3c2)c1 | > 20 µM (inactive)
O=C(Nc1ccccc1)N1CCCC2(CCN(C(=O)c3ccco3)CC2)C1 | > 20 µM (inactive)
O=C(c1cccc(F)c1)N1CCC[C@@]2(CCN(c3cccc(-c4ccccc4)c3)C2)C1 | > 20 µM (inactive)
COC(=O)N1CCC2(CC1)CN(C(c1ccccc1)c1ccccc1)C2 | > 20 µM (inactive)
COc1ncc2nc(-c3cc(F)cc(F)c3)c(=O)n(C[C@H]3CCCO3)c2n1 | > 20 µM (inactive)
COc1ncc2ncc(=O)n(C[C@H]3CCCO3)c2n1 | > 20 µM (inactive)
CN(C)c1ncc2nc(-c3ccc(F)cc3)c(=O)n(C)c2n1 | > 20 µM (inactive)
Cn1cc(-c2nc3cnc(Oc4ccccc4)nc3n(C)c2=O)c2ccccc21 | > 20 µM (inactive)
COc1ccc(Oc2ncc3nc(-c4cccc(C#N)c4)c(=O)n(Cc4cccc(OC)c4)c3n2)cc1 | > 20 µM (inactive)
O=C(c1csnn1)N1CCC2(CC1)CCN(c1ncccn1)CC2 | > 20 µM (inactive)
COC(=O)N1CCC2(CC1)CN(c1ccc(-c3ccccc3)cc1)C2 | > 20 µM (inactive)
CCNc1ncc2nc(-c3cc(F)cc(F)c3)c(=O)n(Cc3ccc(F)cc3)c2n1 | > 4 µM (inactive)
O=C(c1csnn1)N1CCC[C@@]2(CCN(c3ccccc3)C2)C1 | > 20 µM (inactive)
O=c1c(-c2ccc(F)cc2)nc2cncnc2n1C1CC1 | > 20 µM (inactive)
COc1ccc(Oc2ncc3nc(C)c(=O)n(CCc4ccccc4)c3n2)cc1 | > 20 µM (inactive)
FC(F)(F)c1ccccc1-c1nc(NC2CCNCC2)c2ccccc2n1 | > 20 µM (inactive)

Compound | Potency
O=C(c1ccncc1)N1CCC2(CC1)CN(c1ccncc1)C2 | > 20 µM (inactive)
c1ccc(-c2ccc(N3CC[C@@]4(CCCNC4)C3)cc2)cc1 | > 20 µM (inactive)
Cc1nc2cnc(N3CCNCC3)nc2n(CCc2ccccc2)c1=O | > 4 µM (inactive)
CS(=O)(=O)N1CCC2(CC1)CN(Cc1ccccc1)C2 | > 20 µM (inactive)
Cc1cccc(CNc2ncnc3ccc(-c4cccc(NS(C)(=O)=O)c4)cc23)c1 | > 20 µM (inactive)
CS(=O)(=O)N1CCC2(CCN(c3cccc(-c4ccccc4)c3)CC2)CC1 | > 20 µM (inactive)
CN(C)c1ncc2nc(-c3ccccc3)c(=O)n(C)c2n1 | > 20 µM (inactive)
O=C(Nc1cccc(F)c1)N1CCCC2(CCN(C(=O)c3cnccn3)CC2)C1 | > 20 µM (inactive)
COc1ccc2[nH]cc(CCNc3ccnc(-c4ccccc4C)n3)c2c1 | > 20 µM (inactive)
COc1ccc(-n2c(=O)c(-c3ccccc3)nc3cnc(N4CCOCC4)nc32)cc1 | > 20 µM (inactive)
COCCn1c(=O)c(-c2ccc(OC)cc2)nc2cnc(OCc3ccccc3)nc21 | > 20 µM (inactive)
CN(C)C(=O)c1ccc(-c2cncnc2NCc2cccs2)cc1 | > 20 µM (inactive)
COc1ccccc1CNc1ncnc2ccc(-c3ccc(N(C)C)cc3)cc12 | > 20 µM (inactive)
COc1ccc(C(=O)N2CCC3(CCCN(c4ccc(-c5ccccc5)cc4)C3)CC2)cc1 | > 20 µM (inactive)
Cc1nc2cnc(Nc3ccccc3)nc2n(Cc2cccs2)c1=O | > 20 µM (inactive)
CN1CCN(c2ncncc2-c2ccccc2C(F)(F)F)CC1 | > 20 µM (inactive)
COc1cccc(-c2ccc3ncnc(NCc4ccccc4OC)c3c2)c1 | > 20 µM (inactive)
COc1ccc(C(=O)N2CCC3(CC2)CN(CC(C)C)C3)cc1 | > 20 µM (inactive)
COc1ccc(NC(=O)N2CCC3(CC2)CCN(S(C)(=O)=O)CC3)cc1 | > 20 µM (inactive)
